Results published in the supplement of paper PMC8387472.
Counter-ions that a name gives are not always drawn. ± gives the standard deviation of the averaged measurements.

What was measured:
[1] = system: 6.0 (DMSO control at this site: 1-bp insertion 0.296, MH deletion 0.491, edited 0.076) ACGATTGGCCCCCACAAAGCGGACCAGCCAGCGTGCTAGGGAATAAGGCCAACTTGCACCC; experiment: fraction of edited reads among all mapped reads; higher = more Cas9 editing; conditions: mESC; 2uM; 72 h treatment, harvest day 5
[2] = system: 6.0 (DMSO control at this site: 1-bp insertion 0.296, MH deletion 0.491, edited 0.076) ACGATTGGCCCCCACAAAGCGGACCAGCCAGCGTGCTAGGGAATAAGGCCAACTTGCACCC; experiment: fraction of microhomology deletions among edited reads; higher = more MH deletions; conditions: mESC; 2uM; 72 h treatment, harvest day 5
[3] = system: 6.0 (DMSO control at this site: 1-bp insertion 0.296, MH deletion 0.491, edited 0.076) ACGATTGGCCCCCACAAAGCGGACCAGCCAGCGTGCTAGGGAATAAGGCCAACTTGCACCC; experiment: fraction of 1-bp insertions among edited reads; higher = more 1-bp insertion outcomes; conditions: mESC; 2uM; 72 h treatment, harvest day 5
[4] = system: mESC LDLR-Dup GFP reporter (SpCas9 MH-deletion repair); experiment: fraction of GFP+ cells relative to DMSO control (fold change); higher = more MH-deletion repair to in-frame LDLR (or more editing); conditions: 2 µM; 7 days post-transfection
[5] = system: 24.0 GACCACAGCCCCCAGCAGGGGAGGCCCCCAGCAGGGGAGGCCCACACCTGCCCCAGCACCT; experiment: fraction of edited reads among all mapped reads; higher = more Cas9 editing; conditions: mESC; 2uM; 72 h treatment, harvest day 5
[6] = system: 24.0 GACCACAGCCCCCAGCAGGGGAGGCCCCCAGCAGGGGAGGCCCACACCTGCCCCAGCACCT; experiment: fraction of microhomology deletions among edited reads; higher = more MH deletions; conditions: mESC; 2uM; 72 h treatment, harvest day 5
[7] = system: 24.0 GACCACAGCCCCCAGCAGGGGAGGCCCCCAGCAGGGGAGGCCCACACCTGCCCCAGCACCT; experiment: fraction of 1-bp insertions among edited reads; higher = more 1-bp insertion outcomes; conditions: mESC; 2uM; 72 h treatment, harvest day 5

Which “fraction of edited reads among all mapped reads” value [1] does the source give for Cc1cccc(CC(=O)N2CCc3c2ccc(-c2cn(C)c4ncnc(N)c24)c3F)n1 here?
The value was 0.114.

What about the “fraction of microhomology deletions among edited reads” value [2] of the same molecule?
The value was 0.501.

And the “fraction of 1-bp insertions among edited reads” value [3]?
Its value is 0.337.

What about the “fraction of GFP+ cells” value [4] of the same molecule?
Its value is 0.925 ± 0.19.

For O=C(c1cccc(Cl)c1F)N1CCN(Cc2cccc(Nc3nccs3)n2)CC1, which “fraction of edited reads among all mapped reads” value [1] is on record?
Its value is 0.0584.

And the “fraction of microhomology deletions among edited reads” value [2]?
The value was 0.559.

And the “fraction of 1-bp insertions among edited reads” value [3]?
Its value is 0.193.

And the “fraction of GFP+ cells” value [4]?
Its value is 1.25 ± 0.38.

How did the “fraction of GFP+ cells” value [4] turn out when CCc1nc(N)nc(N)c1-c1ccc(Cl)cc1 [Pyrimethamine] was run?
Its value is 1.5 ± 1.2.

For NC(=O)c1ccc2nc(-c3ccc(Oc4ccc(Cl)cc4)cc3)[nH]c2c1 [Chk 2 inhibitor II (BML-277)], which “fraction of edited reads among all mapped reads” value [1] is on record?
Its value is 0.092.

And the “fraction of microhomology deletions among edited reads” value [2]?
The value was 0.515.

And the “fraction of 1-bp insertions among edited reads” value [3]?
The value was 0.278.

And the “fraction of GFP+ cells” value [4]?
The value was 0.961 ± 0.26.

With C[C@@H]1CN(CC(=O)Nc2ccc3c(c2)Cc2cccc(-c4cc(=O)cc(N5CCOCC5)o4)c2S3)C[C@H](C)O1 as the molecule, how does the “fraction of edited reads among all mapped reads” value [1] read?
The value was 0.0449.

And the “fraction of microhomology deletions among edited reads” value [2]?
The value was 0.331.

And the “fraction of 1-bp insertions among edited reads” value [3]?
The value was 0.475.

And the “fraction of GFP+ cells” value [4]?
The value was 0.516 ± 0.11.

How did the “fraction of GFP+ cells” value [4] turn out when O=C(Nc1cccc(Cl)c1)Nc1ncc(CCNc2ncnc3ccsc23)s1 [SNS-314 Mesylate] was run?
Its value is 0.

With Cc1cc(C)nc(SCC(=O)Nc2ncc(Cc3cccc4ccccc34)s2)n1 as the molecule, how does the “fraction of edited reads among all mapped reads” value [5] read?
The value was 0.0587.

What about the “fraction of edited reads among all mapped reads” value [1] of the same molecule?
The value was 0.13.

And the “fraction of microhomology deletions among edited reads” value [6]?
The value was 0.552.

And the “fraction of microhomology deletions among edited reads” value [2]?
Its value is 0.498.

What about the “fraction of 1-bp insertions among edited reads” value [7] of the same molecule?
Its value is 0.105.

What about the “fraction of 1-bp insertions among edited reads” value [3] of the same molecule?
The value was 0.295.

What about the “fraction of GFP+ cells” value [4] of the same molecule?
The value was 1.15 ± 0.61.

What does the source list for CCn1c(=O)c(-c2ccc(Cl)cc2Cl)cc2cnc(Nc3ccc(N4CCNCC4)c(F)c3)nc21?
fraction of edited reads among all mapped reads [1]: 0.0726; fraction of microhomology deletions among edited reads [2]: 0.477; fraction of 1-bp insertions among edited reads [3]: 0.288; fraction of GFP+ cells [4]: 0.433 ± 0.12

How did the “fraction of edited reads among all mapped reads” value [1] turn out when S=c1[nH]cnc2nc[nH]c12 [Mercaptopurine (6-MP)] was run?
Its value is 0.0919.

What about the “fraction of microhomology deletions among edited reads” value [2] of the same molecule?
Its value is 0.519.

And the “fraction of 1-bp insertions among edited reads” value [3]?
The value was 0.285.

What about the “fraction of GFP+ cells” value [4] of the same molecule?
The value was 2.22 ± 1.1.

Which results are given for CC(=O)O/N=C1\C(=O)N(Cc2cc(Cl)ccc2Cl)c2ccc(Cl)cc21?
fraction of edited reads among all mapped reads [5]: 0.0521; fraction of edited reads among all mapped reads [1]: 0.0813; fraction of microhomology deletions among edited reads [6]: 0.696; fraction of microhomology deletions among edited reads [2]: 0.51; fraction of 1-bp insertions among edited reads [7]: 0.0444; fraction of 1-bp insertions among edited reads [3]: 0.256; fraction of GFP+ cells [4]: 1.21 ± 0.075

What does the source list for COc1ccccc1-c1cc(Nc2cccc(CS(N)(=O)=O)c2)ncn1?
fraction of edited reads among all mapped reads [1]: 0.0957; fraction of microhomology deletions among edited reads [2]: 0.494; fraction of 1-bp insertions among edited reads [3]: 0.281; fraction of GFP+ cells [4]: 1.17 ± 0.072

With S=c1nc[nH]c2nc[nH]c12 [6-Mercaptopurine (6-MP) Monohydrate] as the molecule, how does the “fraction of edited reads among all mapped reads” value [1] read?
The value was 0.0627.

What about the “fraction of microhomology deletions among edited reads” value [2] of the same molecule?
The value was 0.429.

And the “fraction of 1-bp insertions among edited reads” value [3]?
Its value is 0.326.

And the “fraction of GFP+ cells” value [4]?
The value was 1.21 ± 0.061.

Oc1nc(-c2ccc(C(F)(F)F)cc2)nc2c1CSCC2 was tested. Which “fraction of GFP+ cells” value [4] did it give?
Its value is 0.752 ± 0.014.

What does the source list for CO[C@H]1/C=C/O[C@@]2(C)Oc3c(C)c(O)c4c(O)c(c(/C=N/N5CCN(C6CCCC6)CC5)c(O)c4c3C2=O)NC(=O)/C(C)=C\C=C\[C@H](C)[C@H](O)[C@@H](C)[C@@H](O)[C@@H](C)[C@H](OC(C)=O)[C@@H]1C [Rifapentine]?
fraction of edited reads among all mapped reads [1]: 0.14; fraction of microhomology deletions among edited reads [2]: 0.538; fraction of 1-bp insertions among edited reads [3]: 0.258; fraction of GFP+ cells [4]: 3.03 ± 0.37

With CCN1CCN(CC(=O)Nc2ccc(-c3cccc4c(=O)cc(N5CCOCC5)oc34)c3sc4ccccc4c23)CC1 as the molecule, how does the “fraction of edited reads among all mapped reads” value [1] read?
Its value is 0.0396.

What about the “fraction of microhomology deletions among edited reads” value [2] of the same molecule?
The value was 0.588.

And the “fraction of 1-bp insertions among edited reads” value [3]?
Its value is 0.0821.

What about the “fraction of GFP+ cells” value [4] of the same molecule?
Its value is 1.08 ± 0.16.

What does the source list for Cc1ccc(C(=O)NCCCCCC(=O)Nc2ccccc2N)cc1?
fraction of edited reads among all mapped reads [1]: 0.0825; fraction of 1-bp insertions among edited reads [3]: 0.292; fraction of GFP+ cells [4]: 1.26 ± 0.13

For CNc1ccc([N+](=O)[O-])c(Nc2ccc3[nH]ncc3c2)n1, which “fraction of edited reads among all mapped reads” value [1] is on record?
The value was 0.1.

And the “fraction of microhomology deletions among edited reads” value [2]?
The value was 0.551.

And the “fraction of 1-bp insertions among edited reads” value [3]?
Its value is 0.269.

And the “fraction of GFP+ cells” value [4]?
Its value is 2.16 ± 0.36.

Which results are given for O=c1cc(N2CCOCC2)oc2c(-c3ccc4c(c3)OCCO4)csc12?
fraction of edited reads among all mapped reads [1]: 0.0488; fraction of microhomology deletions among edited reads [2]: 0.568; fraction of 1-bp insertions among edited reads [3]: 0.201; fraction of GFP+ cells [4]: 0.48 ± 0.029

CCCCCCCCCC(=O)N[C@@H](Cc1c[nH]c2ccccc12)C(=O)N[C@H](CC(N)=O)C(=O)N[C@@H](CC(=O)O)C(=O)N[C@@H]1C(=O)NCC(=O)N[C@@H](CCCN)C(=O)N[C@@H](CC(=O)O)C(=O)N[C@H](C)C(=O)N[C@@H](CC(=O)O)C(=O)NCC(=O)N[C@H](CO)C(=O)N[C@@H]([C@H](C)CC(=O)O)C(=O)N[C@@H](CC(=O)c2ccccc2N)C(=O)O[C@@H]1C [Daptomycin] was tested. Which “fraction of GFP+ cells” value [4] did it give?
The value was 1.25 ± 0.27.

How did the “fraction of edited reads among all mapped reads” value [1] turn out when CCc1c2c(nc3ccc(OC(=O)N4CCC(N5CCCCC5)CC4)cc13)-c1cc3c(c(=O)n1C2)COC(=O)[C@]3(O)CC [Irinotecan HCl Trihydrate] was run?
Its value is 0.104.

And the “fraction of microhomology deletions among edited reads” value [2]?
Its value is 0.571.

And the “fraction of 1-bp insertions among edited reads” value [3]?
Its value is 0.249.

What about the “fraction of GFP+ cells” value [4] of the same molecule?
The value was 0.463 ± 0.066.

With O=C1Cc2c([nH]c3ccc(Br)cc23)-c2ccccc2N1 [Kenpaullone] as the molecule, how does the “fraction of edited reads among all mapped reads” value [1] read?
The value was 0.165.

And the “fraction of microhomology deletions among edited reads” value [2]?
The value was 0.526.

What about the “fraction of 1-bp insertions among edited reads” value [3] of the same molecule?
Its value is 0.274.

And the “fraction of GFP+ cells” value [4]?
Its value is 1.53 ± 0.057.

With C[C@H](CN(C)C)Oc1nc(Nc2cc3cccc(Cl)c3cn2)cnc1C#N as the molecule, how does the “fraction of GFP+ cells” value [4] read?
The value was 1.28 ± 0.15.

For Cc1ccc(C(=O)OCc2ccc([C@@H](CN)C(=O)Nc3ccc4cnccc4c3)cc2)c(C)c1, which “fraction of GFP+ cells” value [4] is on record?
Its value is 1.71 ± 0.5.

Nc1ncnc2c1c(-c1cnc3[nH]ccc3c1)nn2C1CCCC1 was tested. Which “fraction of edited reads among all mapped reads” value [1] did it give?
Its value is 0.0596.

And the “fraction of microhomology deletions among edited reads” value [2]?
Its value is 0.403.

And the “fraction of 1-bp insertions among edited reads” value [3]?
Its value is 0.412.

What about the “fraction of GFP+ cells” value [4] of the same molecule?
The value was 0.289 ± 0.034.

How did the “fraction of GFP+ cells” value [4] turn out when O=C(CCCCCCNC(=O)c1cnc(N(c2ccccc2)c2ccccc2)nc1)NO [Ricolinostat (ACY-1215)] was run?
The value was 0.968 ± 0.11.

How did the “fraction of GFP+ cells” value [4] turn out when O=c1[nH]c(C2CCCN2)nc2c1oc1ccc(Cl)cc12 (stereo unspecified) was run?
Its value is 1.11 ± 0.15.

With NC1CCN(c2c(F)cc3c(=O)c(C(=O)O)cn(C4CC4)c3c2Cl)C1 (stereo unspecified) [Clinafloxacin] as the molecule, how does the “fraction of GFP+ cells” value [4] read?
The value was 0.685 ± 0.25.
